In all, about 53,000 sequences went through this assay and about 3,700 (7%) were called active. This is one part of a sample in which actives are shown more often than they occur.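 How the source made its calls: active means gene knockdowns whose robust z-score for IL-1 alpha signal is at least 2 or at most -2, so actives lie on both sides; inactive means the rest.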

This note sets out measurements from PubChem BioAssay AID1508600 (Functional Genomics Laboratory (NCATS/FGL), 2020).

A short description of the experiment: Components of the Cytosolic LPS Sensing Pathway: Gene Identification via Genome-wide siRNA Screen.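 Further: robust z of the log signal after scaling to non-targeting control siRNA wells of the plate.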 As to conditions: RAW264.7 macrophages, IL-1a HTRF, actives lie on both sides, screened at 100 nM (by protocol), cells primed 5 h with Pam3CSK4 first. In short, it runs like this: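 RAW264.7; siRNA 100 nM final, RNAiMAX, 48h 37 degrees C; Pam3CSK4 5 h; LipidA + TransIT-TKO 24 h; IL-1a HTRF; CellTiter-Glo viability; robust z vs negative-control median.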
A general note: In TR-FRET formats the signal depends on donor and acceptor labels being close together.
For GGGUUGGAUAGAAUAUUGUTT against Xk, the z-score was 1.4 (inactive).

Take CCAAUUGCUCUCCAUGAAATT against Coro1c: the z-score was 0.331 (inactive).

In the case of GGCUUUCUUCAGUUUUGUCTT against Slc33a1, the z-score is -1.37 (inactive).

Consider GUAGAAGAUGGAAUUUUUGTT against Rpl22l1, for which the z-score is 0.048 (inactive).

Turning to GGUGUGGAACGACAAACAGTT against Pla2g4f, the z-score was -2.8 (active).

For the sequence GGAACAUUUGAAGUGCAAATT against Ilf2, the z-score was -0.45 (inactive).

Turning to CCUUUAAAGUAAGCAUGUGTT against Slc27a4, the z-score is 0.112 (inactive).

For the sequence GCUGCUGUGACUUAGAUAATT against Cds2, the z-score is -0.668 (inactive).

Turning to GGCAGCUUCAGGAACCAAUTT against Krt5, the z-score is -2 (active).

Consider GGAGAAGGAUCUGAACGAGTT against Nog, for which the z-score is -1.24 (inactive).

In the case of GGAGAUUUACUGCUCGCUGTT against Pik3r6, the z-score was 0.0343 (inactive).

Consider GGUUGUUAGAGAUUUGACCTT against Kctd12, for which the z-score was -0.208 (inactive).

Take GGAUCUUAGUAAUAUUGGUTT against Ash2l: the z-score is -0.72 (inactive).

With CCAAAUUCCUAUCAAGUUUTT against Ints2, the z-score is 1.98 (inactive).

As to GGAGCUUUUUAUGUUUUAGTT against Fam177a, the z-score is 1.93 (inactive).

As to GCAACUGAGAGAUGUCAUCTT against Gbp6, the z-score is -0.806 (inactive).

With GGAAUCAGUGACCUUUUUCTT against Arf2, the z-score was -2.05 (active).

For GCUCCUGUACAGUUCAAACTT against Mrpl17, the z-score was 0.0768 (inactive).

In the case of GCUCAAAACAAUCCACGCCTT against 1700006J14Rik, the z-score is -0.47 (inactive).

For GGAACAAAUGUUCGAAAUGTT against Eif4a2, the z-score is -0.0347 (inactive).

GGACCUAUAGUUCAACAAGTT against Pcf11: the z-score was 1.08 (inactive).

Take CCUCCUACUGUUUAAUGUUTT against Exd2: the z-score is 2.47 (active).

GCUGAAUGAUAUGGAACCUTT against Vapa: the z-score is -1.76 (inactive).

For the sequence GCUUUACUCCCUAAAUUCATT against Dmrt3, the z-score was 0.755 (inactive).

Consider GGCCUGAAGGGAAAGAUUUTT against Rbbp4, for which the z-score is -0.721 (inactive).

In the case of GCUUCCCUGCCGUGAUGAUTT against Git1, the z-score was -1.15 (inactive).

“GCUUCGAUACCUUCAAACCTT against Stom”: the z-score is -3.7 (active).

In the case of GGACGUGACUCUCAUCAUCTT against Atp2b3, the z-score is 0.929 (inactive).

Take GCUCACCCAACAAUAUCCATT against Slc17a8: the z-score was -0.881 (inactive).

For GGAGAAGGUUUUGAUGUGGTT against Drg1, the z-score was -1.31 (inactive).

For the sequence GGACAUUUCACAAGUCAAATT against Eloc, the z-score is 1.81 (inactive).

On to GGACUUUAAAUGCAAUAUCTT against Trps1, for which the z-score was -0.567 (inactive).

On to “GCAGGUCUAAUAAUGGUCATT against Syt12”, for which the z-score is -0.536 (inactive).

Regarding GCACAUUGGGAUAGCUGCATT against Trim65, the z-score is 1.48 (inactive).

For GCGGUUAUCUGCAUAUAGATT against Ahctf1, the z-score is -2.47 (active).

Turning to GGUAACACAGAAGAAAUCUTT against Higd1a, the z-score was -0.0444 (inactive).

Turning to CGGUAUCUUGGUCAACCUGTT against Naaa, the z-score is 0.955 (inactive).

On to “GCCUUUCUCGCUACUUAGUTT against Cltc”, for which the z-score is 2.83 (active).

In the case of CCAGUGGUAUGAGGUUGAATT against Cpne3, the z-score is 0.238 (inactive).

Consider “GGAAAUUGGGACUCACAUCTT against Trappc13”, for which the z-score is -0.0912 (inactive).

Turning to GGUUCCACAGUGGCAAAUGTT against Vmn1r202, the z-score is 0.957 (inactive).

As to GGACAAUUGGAAGAUUUGGTT against Ccdc88a, the z-score is -1.23 (inactive).

For the sequence GGCUGAGAAACUGGAUGAATT against Rem1, the z-score was -0.143 (inactive).

Consider GGUGGAGGUCUGGUUUAAGTT against Gsc, for which the z-score was -0.4 (inactive).

GGGCUAAAGUUGAUAAUAATT against Psmc3: the z-score is -2.02 (active).

Turning to GCACCUUUGAAUGUGAAGUTT against Ccl2, the z-score was -0.408 (inactive).

Consider GGAGAAUCAGGGUAGCACATT against Txnl4a, for which the z-score was -0.52 (inactive).

As to GGACAGUAAUAUGAUGAGCTT against Lzts1, the z-score is -0.943 (inactive).

GGUCACACUUUCUUUGGAATT against Tcf25: the z-score is 0.775 (inactive).

As to GCAAUUGAAAGUGAACAAUTT against Olfr1360, the z-score was -0.935 (inactive).

GGAUCAGAUCUUGUGUGACTT against Trim16: the z-score was -0.602 (inactive).

Consider GCCAUUCACUUAAUUCAGUTT against H2ac8, for which the z-score is -1.32 (inactive).

On to GGCACUGUUCGGCAAGAAGTT against Trappc5, for which the z-score is -2.1 (active).

Consider GCCCUACACCUGUAUUACATT against Tas1r3, for which the z-score was -0.964 (inactive).

Consider GCUGAAAGGAAUGUGCUCATT against Hspa8, for which the z-score is -1.57 (inactive).

For GCCUUUCUGAGGGAUUUUGTT against Eif1ad, the z-score was -1.81 (inactive).

GGGAAAAUGGAAAAUACAUTT against Emc3: the z-score is 2.59 (active).

On to GGACAUCAAAGAAAAGUCATT against Gpr171, for which the z-score was 0.955 (inactive).

For the sequence “CGAGAUGUGUGUUAAAGGATT against Utp23”, the z-score was 0.934 (inactive).

On to GGGCAACGAGCUGUUCAAATT against Unc45a, for which the z-score is 1.71 (inactive).

On to GGUGGUAGAACUGUUAAAATT against Klc2, for which the z-score was 0.311 (inactive).

AUACGAUUUUUGUACUGCUTT against Defa4: the z-score was 0.305 (inactive).

Regarding GGUCAGAAGAGUUUGCUAATT against Sgms2, the z-score is 0.552 (inactive).

“GCUGCUCGUUAAAGCCGGATT against Ankrd6”: the z-score is 2.92 (active).

Consider GCUGGACAUCGACUUUGGATT against Prnd, for which the z-score is -1.54 (inactive).

For the sequence GCCCAAAAGUAUAAACCAGTT against Peg12, the z-score is 0.318 (inactive).

For the sequence GCAGAAAUUAACAAGUCUCTT against Kif2c, the z-score was 0.816 (inactive).

In the case of GGAAAGAAUUGAAUACUCGTT against Gpr89, the z-score is -0.279 (inactive).
